# Data published in paper PMC4336329 (PLoS ONE, 2015).
# Hit rate of the full screen: of about 310,000 compounds, about 14,000 (4.5%) showed an effect of 50% or more. Effects have a minus sign here. This excerpt belongs to a sample that is enriched for strong results.
# Biological target: human ether-à-go-go-related gene (hERG) potassium channel (human, UniProt Q12809)
# Test: primary screen, population patch clamp on CHO cells stably expressing hERG; higher = less effect of the substance
# 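Also: peak tail current of the secondary pulse compared with the same well before compound.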
# Sequence of human ether-à-go-go-related gene (hERG) potassium channel (Q12809 whole entry, looked up): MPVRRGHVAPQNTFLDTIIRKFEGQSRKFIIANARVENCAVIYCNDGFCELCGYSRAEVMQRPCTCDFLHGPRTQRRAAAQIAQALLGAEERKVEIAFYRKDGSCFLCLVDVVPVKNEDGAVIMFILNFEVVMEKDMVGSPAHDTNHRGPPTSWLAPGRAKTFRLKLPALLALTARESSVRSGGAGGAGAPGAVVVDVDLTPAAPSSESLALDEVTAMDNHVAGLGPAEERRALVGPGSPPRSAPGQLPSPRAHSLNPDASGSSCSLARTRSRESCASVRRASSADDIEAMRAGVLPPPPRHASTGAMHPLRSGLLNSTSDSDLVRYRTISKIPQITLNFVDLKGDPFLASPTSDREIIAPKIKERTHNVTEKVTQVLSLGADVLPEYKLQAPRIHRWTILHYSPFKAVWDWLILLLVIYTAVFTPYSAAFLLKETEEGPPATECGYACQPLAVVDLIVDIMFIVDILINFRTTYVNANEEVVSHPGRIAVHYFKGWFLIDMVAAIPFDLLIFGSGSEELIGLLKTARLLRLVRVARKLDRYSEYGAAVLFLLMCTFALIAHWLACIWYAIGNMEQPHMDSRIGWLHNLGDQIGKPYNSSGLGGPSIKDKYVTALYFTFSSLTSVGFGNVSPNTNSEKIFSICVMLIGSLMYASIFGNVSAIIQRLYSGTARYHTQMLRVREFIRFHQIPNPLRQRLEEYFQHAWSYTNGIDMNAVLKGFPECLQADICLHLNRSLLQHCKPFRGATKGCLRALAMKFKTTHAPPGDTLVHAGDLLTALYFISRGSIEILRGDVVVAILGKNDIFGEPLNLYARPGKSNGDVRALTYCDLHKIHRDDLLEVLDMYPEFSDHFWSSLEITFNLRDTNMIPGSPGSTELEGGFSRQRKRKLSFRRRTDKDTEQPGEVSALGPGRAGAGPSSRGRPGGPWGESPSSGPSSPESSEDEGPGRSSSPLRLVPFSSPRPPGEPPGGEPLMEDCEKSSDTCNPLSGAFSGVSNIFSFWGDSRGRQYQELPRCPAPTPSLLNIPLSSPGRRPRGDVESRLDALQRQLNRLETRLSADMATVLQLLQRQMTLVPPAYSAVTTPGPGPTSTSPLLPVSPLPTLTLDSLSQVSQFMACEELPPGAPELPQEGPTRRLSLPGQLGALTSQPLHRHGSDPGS
row,Structure (SMILES),"hERG current change (%, negative = inhibition) at 10uM [%]"
1,Cc1ccc(OCCCCN2CCC(C)CC2)cc1.O=C(O)C(=O)O,-23.4
2,O=C(CC(Nc1cccc(Cl)c1Cl)C(=O)OCC(=O)c1cccs1)c1ccccc1 (centres unmarked),-5.59
3,Cc1cccc(NC(=O)CSc2nc(=O)n(CCCN3CCOCC3)c3c2CCCC3)c1,-42.4
4,COCCn1c(SCC(=O)NCc2ccc3c(c2)OCO3)nc2ccccc2c1=O,-42.4
5,COc1ccc(-c2[nH]ncc2CN2CCN(C(=O)c3cccs3)CC2)c(F)c1,-21.5
6,COc1ccc(CCNC(=O)c2ccc(-c3ccc([N+](=O)[O-])cc3)o2)cc1OC,-60.7
7,O=C(NC(Cc1c[nH]c2ccccc12)C(=O)O)c1ccccc1 (centres unmarked),1.22
8,COc1ccc(-c2nn(-c3ccccc3)cc2C(=O)N2c3ccc(C)cc3C3CN(C)CCC32)cc1 (centres unmarked),-31.7
9,CCOc1ccc(NC(=O)COc2nsnc2N2CCCCC2)cc1,21.6
10,COc1ccc(NC(=O)Cn2nnc(C(=O)NCc3ccc4c(c3)OCO4)c2N)c(OC)c1,18.1
11,O=C(CCCc1nc(-c2ccccc2Cl)no1)NCc1cccnc1,-2.1
12,CCc1ccc(C(=O)CN(C#N)c2nc(C)cc(C)n2)cc1,-75.6
13,Cc1cccc(NC(=S)N2CCN(Cc3ccccc3)CC2)c1C,-13.2
14,Cc1c(C(=O)NC(C)c2ccc(-n3ccnc3)cc2)cccc1[N+](=O)[O-] (centres unmarked),-74.1
15,COc1ccccc1C(=O)N1CC(=O)Nc2ccc(C)cc2C1c1ccc(F)cc1 (centres unmarked),-38.6
16,COc1ccc(OC)c(-c2nn(-c3ccccc3)cc2C(=O)NCC(c2cccs2)N2CCOCC2)c1 (centres unmarked),-30.2
17,Cc1cc(C)nc(SCCCNCc2ccccc2)n1.Cl,-3.19
18,CCC(=O)N(CCc1ccccc1C)Cc1cc2ccc(C)cc2[nH]c1=O,9.02
19,Clc1ccc(SCCN2CCNCC2)cc1.O=C(O)C(=O)O,-5.25
20,O=C(CN1CCN(S(=O)(=O)c2ccc(Br)cc2)CC1)N/N=C/c1ccccc1C(=O)O,14.2
21,COc1cccc(C2=CC(=O)C[C@H](c3ccc(Cl)cc3)C2)c1,15.4
22,COc1cccc(CN2CCN(C(=O)c3cc(-c4ccncc4)nc4ccc(C)cc34)CC2)c1,-71
23,O=C(O)CN1CCN(C(c2ccccc2)c2ccccc2)CC1,30.4
24,Cc1cccc(C)c1NC(=S)N1CCOCC1,9.99
25,CCN(CC)CCCNC(=O)c1cc(Sc2nnc(C)s2)nc2ccccc12,-40.4
26,COc1ccc(N2CCN(c3c(S(=O)(=O)c4ccccc4)cnc4ccc(OC)cc34)CC2)cc1,-17.7

row,Structure (SMILES),"hERG current change (%, negative = inhibition) at 10uM [%]"
1,CCN(CC)CCNc1cc(C)c(C#N)c2nc3ccccc3n12,-20.6
2,O=C(Nc1ccc(F)cc1)NC1CCN(Cc2ccccc2)CC1,-36.7
3,CCN(CC)CCN1c2ccccc2Sc2ccccc21.O=C(O)C(=O)O,-41.3
4,CCN(CC)CCNc1nc(SC)nc2sc3c(c12)CCN(C)C3,-6.12
5,COc1ccc(-c2nc(SC)n(C(=O)c3ccco3)n2)cc1,13.7
6,CS(=O)Cc1cc(Oc2ccccc2)nc(-c2ccncc2)n1 (centres unmarked),-16.5
7,Cn1cnc(S(=O)(=O)N2CCN(c3ccccc3)CC2)c1,17.3
8,COc1cccc(OC)c1CN1CCCC(C(=O)c2cccc(Cl)c2)C1 (centres unmarked),-69
9,CCc1ccc(C(=O)NNC(=O)C2CSC3(C)CCC(=O)N23)cc1 (centres unmarked),-6.99
10,Cc1cccc(N(Cc2cc3ccc(C)cc3[nH]c2=O)C(=O)c2ccco2)c1,-8.8
11,Cc1ccc2nsnc2c1S(=O)(=O)N1CCN(CCc2ccccc2)CC1,-42.6
12,Cc1ccc2cccnc2c1N,4.5
13,O=S(=O)(Nc1ccc(-n2cnnn2)cc1)c1ccc(Cl)cc1,-18.2
14,Cc1ccc2oc(=O)c3cc(C(=O)NCCCN4C(C)CCCC4C)sc3c2c1 (centres unmarked),-61.6
15,O=C(Nc1ccc(Oc2cccnc2)cc1)C1CCN(Cc2ccccc2)CC1,-75.1
16,COc1ccc(S(=O)(=O)Cc2ccc(C(=O)N3CCN(c4ccccn4)CC3)o2)cc1,-27.9
17,O=C(NCCCN1CCOCC1)c1cccc(S(=O)(=O)N2CCOCC2)c1,8.97
18,O=C(CCN1C(=O)C2C3C=CC(C3)C2C1=O)N1CCN(c2ccc(F)cc2)CC1 (centres unmarked),-25.8
19,O=C(COc1ccc(Cl)cc1)NCCCNC(=O)c1cnccn1,-10.2
20,CCc1ccc(-c2nc3ccc(Br)cc3c(C(=O)O)c2C)s1,19.1
21,Cc1ccccc1NC(=O)c1ccc(-n2cncn2)nc1,-14.1
22,CCN(CC)CCCNC(=O)c1sc2ncn(CC(=O)Nc3ccc(C)c(Cl)c3)c(=O)c2c1C,-13
23,COc1cc(OC)cc(C(=O)NCC(=O)OCC(=O)C(C)(C)C)c1,16.6
24,O=C(NCCCNC(=O)c1ccc(F)cc1)c1ccc(F)cc1,7.81
25,CCCC(c1nnnn1Cc1ccccc1)N1CCC(C(N)=O)CC1.Cl (centres unmarked),-3.44
26,O=C(NCCCc1ccccc1)c1ccccc1O,-0.415

row,Structure (SMILES),"hERG current change (%, negative = inhibition) at 10uM [%]"
1,O=C(C(Cl)Cl)N1CCN(Cc2ccccc2)CC1,-4.72
2,O=S(=O)(Cc1ccccc1Cl)c1ncn[nH]1,14.2
3,CN1CCc2c(sc(NC(=O)C3CCN(S(=O)(=O)c4cccs4)CC3)c2C(N)=O)C1.Cl,-30.8
4,O=C(CSc1nc2ccccc2c(=O)n1Cc1ccco1)N1CCCC1,-77.1
5,Cc1ccc(-c2noc(C3CCCN(C(=O)c4ccc(Cl)cc4)C3)n2)o1 (centres unmarked),-55.2
6,Cc1ccc(NC(=O)CN2CCN(CCN=CC3=C(O)CC(c4ccc(C)cc4)CC3=O)CC2)cc1 (centres unmarked),-45.3
7,C=CCN=C1CC(C)(C)CC(=O)/C1=C(\O)c1ccccc1,-6.18
8,O=C(c1ccc(=O)n(Cc2ccccc2)n1)N1CCN(C/C=C/c2ccccc2)CC1,-51.9
9,CCOc1ccc(S(=O)(=O)Nc2cccc(C(=O)N3CCN(C(C)=O)CC3)c2)cc1,-14.9
10,C/C=C/c1ccc(OCC(O)CN2CCCCCCC2)c(OC)c1 (centres unmarked),-35.4
11,Cc1c(NC(=O)COc2cccc(Cl)c2Cl)c(=O)n(-c2ccccc2)n1C,-71.4
12,O=C(NC1CCCN(Cc2ccc(Cl)cc2)C1)c1ccccc1C(F)(F)F (centres unmarked),-16.9
13,CCOc1ccc(N(CC(=O)Nc2c(C)n(C)n(-c3ccccc3)c2=O)S(=O)(=O)c2ccc(F)cc2)cc1,-17.6
14,Cn1c(=O)[nH]c(=O)c2c1nc(CN1CCOCC1)n2Cc1ccccc1,-15.7
15,CCOC(=O)C1(Cc2ccc(Cl)cc2)CCN(C(=O)c2cnc(C)cn2)CC1,-57.1
16,O=[N+]([O-])c1cccc(/C=N/NC2CCS(=O)(=O)C2)c1 (centres unmarked),11.9
17,O=C(CN1N=C(c2ccc(Cl)cc2)CCC1=O)NCc1cccnc1,-26.4
18,CC1CCC(N2CCN(c3ccc([N+](=O)[O-])cc3)CC2)CC1 (centres unmarked),-74.8
19,COc1ccccc1CCNC(=O)C(=O)NCCC1CCCCN1S(=O)(=O)c1cccs1 (centres unmarked),-6.92
20,Cl.O=C(CCN1CCOCC1)Nc1ccc(Cl)cc1,6.33
21,Cc1ccc(N2CC(C(=O)Nc3ccc(C)c(S(=O)(=O)N(C)C)c3)CC2=O)cc1 (centres unmarked),-25.2
22,COc1ccc(C)cc1Nc1n[n+](-c2ccccc2)c(-c2c(Cl)cccc2Cl)s1.[Cl-],-55.9
23,CCC12CN3CCN(CC(C3)/C1=N/NC(N)=O)C2,21
24,COc1cccc(CC2(CO)CCCN(Cc3ccc(OC)c(C)c3OC)C2)c1 (centres unmarked),-77.6
25,CCOc1ccc(C(=O)Nc2cc(-c3nc4ccccc4[nH]3)ccc2Cl)cc1[N+](=O)[O-],-29.1
26,O=C(Oc1ccc2ccccc2c1)C1CCC1,17

row,Structure (SMILES),"hERG current change (%, negative = inhibition) at 10uM [%]"
1,CCCCCCN1C=CC(=C2C(=O)c3ccccc3C2=O)C=C1,10.5
2,CCN1CCN(c2nnc(-c3ccc(F)cc3)c3ccccc23)CC1,-48.4
3,COC(=O)c1ccccc1NC(=S)N1CCN(C2CCCCC2)CC1,-22.4
4,COc1ccc(C2=NS(=O)(=O)N(C)C(C(=O)N3CCOCC3)=C2)cc1OC,-2.16
5,CCN(C(=O)COC(=O)C1=COCCO1)c1ccccc1,-2.33
6,CCOC(=O)C1(Cc2cccc(OC)c2)CCN(Cc2cccc(O)c2)CC1,-54.7
7,COc1ccc(N2CCN(CCC(N)=O)CC2)cc1,3.39
8,COc1ccc(NC(=O)/C(C#N)=C\c2cc(C)n(-c3ccc4c(c3)OCO4)c2C)cc1,3.77
9,O=C(/C=C/c1ccccc1)OCC(=O)N1CCCC1,0.185
10,CCCn1cc(CN2CCCC(C(=O)c3ccc4c(c3)OCO4)C2)c(C)n1 (centres unmarked),-55.4
11,CCOCCCNCc1cc(Br)ccc1OCC.Cl,-55.5
12,O=[N+]([O-])c1ccc(N2CCOCC2)cc1N1CCCCC1,-5.12
13,O=C(O)C(=O)O.O=[N+]([O-])c1ccc(S(=O)(=O)N2CCN(Cc3c[nH]c4ccccc34)CC2)cc1,-54.5
14,CC(C)(C)c1ccc(S(=O)(=O)NCc2ccc(C(=O)NCC3CCCO3)cc2)cc1 (centres unmarked),13.8
15,COC(CNC(=O)c1cccc2c1C(=O)N(Cc1cccnc1)C2)OC,-15.3
16,C=CCOC(=O)c1cn(CC)c2nc(C)ccc2c1=O,-5.77
17,COc1ccc(CNC(=O)COC(=O)c2[nH]c(C)c(C(C)=O)c2C)cc1OC,1.28
18,O=C(/C=C/c1ccccc1)Nc1nnc(SCC(=O)c2ccc3ccccc3c2)s1,4.75
19,Cc1nc(-c2ccc(Cl)cc2)sc1C1(C)CC(c2ccc(C#N)cc2)=NO1 (centres unmarked),-29.2
20,Cn1cc(C(=O)c2ccccc2)cc1-c1nc2ccccc2n1C,-41.9
21,O=C(c1ccc(F)cc1)N1CCN(c2cnn(-c3ccccc3)c(=O)c2Cl)CC1,-48.6
22,COc1ccc(CN2CCC(C(=O)Nc3ccc(Oc4cccnc4)cc3)CC2)cc1,-69.3
23,O=C(NCCCN1CCOCC1)c1ccccc1NS(=O)(=O)c1ccc(F)cc1,-41.5
